# Source: PubChem
# Only some compounds are listed: those with a hit (about 31% of all), similar ones and a draw of the others.
# CYP2C19 act: cytochrome P450 2C19 (human) activation; P33261; recombinant CYP2C19, luciferin-H EGE luminescence; hits give high values; 0 = fully inhibited enzyme, 1 = untreated enzyme; activation factor at 5 µM; 96,000 tested, under 10 active; AID 1025;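 active means activation factor of at least 2 at 5 µM in the primary screen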;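 further: 0 = wells with 2.5 mM tranylcypromine and 1 = vehicle-only wells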
# CYP2C19 inh: blocks human cytochrome P450 2C19. P33261. inhibition, % at 5 µM. hit rate 21% among 96,000. CYP2C19 Supersomes, luciferin-H EGE luminescence, 30 min;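 active means CYP2C19 inhibition above a set limit at 5 µM in the primary screen, cut at about 50% in these data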;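 further: plate controls were negative control wells for no effect and 2.5 mM tranylcypromine positive control for full effect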
# CYP2C9 inh: human CYP2C9 inhibition. P11712. CYP2C9 Supersomes, luciferin-H conversion, luminescence. inhibition, % at 5 µM. hit rate 20% among 96,000;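 active means blocking of liver enzyme CYP2C9 beyond about 50% at 5 µM, limit read from the data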
# Target sequence (P11712 whole entry, looked up): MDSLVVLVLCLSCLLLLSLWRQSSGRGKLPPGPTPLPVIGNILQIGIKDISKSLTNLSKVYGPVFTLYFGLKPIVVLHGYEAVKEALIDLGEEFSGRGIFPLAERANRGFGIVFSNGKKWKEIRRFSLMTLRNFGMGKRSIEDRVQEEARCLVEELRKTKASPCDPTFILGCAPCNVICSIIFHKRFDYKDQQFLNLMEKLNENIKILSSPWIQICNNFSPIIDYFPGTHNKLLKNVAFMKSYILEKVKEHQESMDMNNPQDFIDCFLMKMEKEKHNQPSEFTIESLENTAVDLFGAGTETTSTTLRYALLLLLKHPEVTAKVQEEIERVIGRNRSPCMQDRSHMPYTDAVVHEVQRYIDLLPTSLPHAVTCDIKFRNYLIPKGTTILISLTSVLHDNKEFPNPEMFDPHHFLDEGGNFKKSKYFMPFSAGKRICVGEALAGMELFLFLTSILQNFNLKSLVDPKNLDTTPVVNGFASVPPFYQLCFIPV
# CYP2C9 activ: activators of human CYP2C9 | hit rate 1.4% among 96,000 | activation factor at 5 µM | recombinant CYP2C9, luciferin-H conversion, luminescence; hits give high values; factor 1 = untreated enzyme, 0 = blocked | P11712;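 active means activation factor of 2 or more for CYP2C9 at a 5 µM dose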;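 further: 0 = sulfaphenazole-blocked wells and 1 = vehicle-only wells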
# * hit, by the source's call.
SMILES,CYP2C19 act,CYP2C19 inh,CYP2C9 inh,CYP2C9 activ
CC1(C)CC(=O)C2=C(C1)OC(N)=C(C#N)C2c1ccc(OC(=O)N2CCOCC2)cc1 (stereo not given),0.7,32,60*,0.4
O=C(Nc1ccc(N2CCOCC2)cc1)Nc1cnsn1,1,2,-5,1
CCOC(=O)C1=C(C)NC(=O)C(C#N)C1c1ccco1 (stereo not given),0.7,26,21,0.8
O=C(NCc1cc(C(F)(F)F)cc(C(F)(F)F)c1)C1CC(c2c(Cl)cccc2Cl)=NO1 (stereo not given),0.4,62*,77*,0.2
O=C(CCCC(=O)N(c1ccc2c(c1)OCCO2)C(C(=O)NC1CCCCC1)c1ccc(Cl)cc1)Nc1ccccn1 (stereo not given),0.5,55*,52*,0.5
O=C(NCc1ccncc1)c1ccc(Br)cc1,0.5,51*,28,0.7
O=C(O)c1cc(S(=O)(=O)Nc2ccc3c(c2)OCCO3)c(Cl)cc1Cl,0.9,15,51*,0.5
O=C(O)CCNS(=O)(=O)c1ccccc1,1,3,6,0.9
CN(C)c1ccc(C(=O)c2ccc(N(C)C)c(N)c2)cc1N,0.2,81*,-51,1.5
Cn1c(C(=O)N2CCN(c3ncccn3)CC2)cc2c(=O)n(C)c3ccccc3c21,0.8,17,93*,0.1
CS(=O)(=O)N(CC(=O)Nc1ccccc1Sc1ccccc1)c1ccc(F)cc1,0.7,28,61*,0.4
Cc1ccc(N(C(C)C(=O)Nc2ccc(S(=O)(=O)N3CCOCC3)cc2)S(C)(=O)=O)cc1 (stereo not given),0.9,8,27,0.7
O=C(Cn1cnc2ccccc21)NC(c1ccccc1)c1ccccc1,1,4,5,0.9
Cc1csc(NC(=O)Cc2coc3cc(C)c(C(C)C)cc23)n1,0.6,37,40,0.6
O=C(c1cc2c(ccc3ccccc32)o1)N1CCN(c2ncc(C(F)(F)F)cc2Cl)CC1,0.8,17,2,1
CCSc1nnc(NC(=O)CSc2nc(C)cc(C)n2)s1,0.4,61*,39,0.6
O=C1CC(N2CCN(Cc3ccc4c(c3)OCO4)CC2)C(=O)N1c1ccccc1 (stereo not given),0.9,10,8,0.9
O=C(CSc1nnc(CNc2ccc(F)cc2)n1Cc1ccccc1)N1CCOCC1,1,-1,14,0.9
Cc1ccc(OCCSCc2nc3ccccc3[nH]2)cc1,0.4,59*,63*,0.4
CCCn1c(SCC(=O)NCCc2ccccc2)nnc1-c1ccccn1,0.4,56*,56*,0.4
Cn1c(Cc2csc(N)n2)nnc1SCC(=O)NC1CCCCC1,1,3,19,0.8
Cc1ccc(CONC(=O)/N=C/N(C)C)cc1,0.8,16,12,0.9
Cc1nn(Cc2ccc(Cl)cc2)c(C)c1NC(=O)c1cc(-c2ccc3c(c2)OCO3)on1,0.7,34,54*,0.5
Cc1ccc2c(C)nc(NC3=NCN(CCc4ccccc4)CN3)nc2c1,0.9,6,-4,1
O=C(NCCOC(=O)c1ccc(S(=O)(=O)N2CCOCC2)cc1)c1cccnc1,1,2,23,0.8
SMILES,CYP2C19 act,CYP2C19 inh,CYP2C9 inh,CYP2C9 activ
O=C(O)CCCNS(=O)(=O)c1ccc(F)cc1,1.1,-13,-6,1.1
CCC(C)NC(=O)C1c2cc(OC)c(OC)cc2C(=O)N(C)C1c1cccs1 (stereo not given),0.8,15,-1,1
COC(=O)C(CC(C)C)NC(=O)c1ccc([N+](=O)[O-])c(C)c1 (stereo not given),0.9,11,-6,1.1
Cc1ccc(C)c(OCc2nc(-c3cccnc3)no2)c1,0.1,90*,31,0.7
CC(=O)NCCn1c(SCC(=O)NCCC2=CCCCC2)nc2ccccc2c1=O,0.7,31,20,0.8
COC(=O)C1=C(C)N(C)C(C)=C(C(=O)OC)C1c1ccc(F)c(Br)c1,0.4,65*,94*,0.1
Cc1ccccc1-c1nnc(SCC(=O)Nc2ccc(Cl)cc2)n1N,0.5,54*,70*,0.3
COc1ccc(C2C(C(=O)OCC(=O)Nc3ccc(C)cc3)CCC(=O)N2c2ccc(OC)cc2)cc1 (stereo not given),0.2,75*,74*,0.3
CC(NC(=O)CN1CCN(c2ncccn2)CC1)c1ccc(F)cc1 (stereo not given),0.6,39,92*,0.1
Cn1c(NC(=O)c2ccc(Br)o2)cc(=O)n(C)c1=O,1,5,0,1
Cc1cc(Cl)ccc1N(CC(=O)N=Nc1c(O)[nH]c2ccccc12)S(C)(=O)=O,0.2,76*,53*,0.5
Cc1ccc(C(C(=O)NC2CCCC2)N2CCCC(C)C2)cc1 (stereo not given),0.5,49,40,0.6
O=C1C(Cl)=C(NCC2CCCO2)C(=O)N1Cc1ccccc1 (stereo not given),0.4,60*,-62,1.6
Cc1cc(N2CCN(S(=O)(=O)c3ccccc3)CC2)c2ccccc2n1,0.3,65*,44,0.6
Cc1ccc2[nH]c(=O)c(NC(N)=S)nc2c1,1,1,3,1
CCOc1ccc(C(CC(=O)O)NC(=O)c2ccco2)cc1OC (stereo not given),1.1,-11,-16,1.2
O=C1/C(=C\c2cccnc2)CCc2ccccc21,0.3,75*,28,0.7
Cc1cc(C)n(CCCNCC(O)c2ccccc2)n1 (stereo not given),0.9,8,5,1
COc1ccc2nc(NC(=O)C3CCCN3S(=O)(=O)c3ccc(C)cc3)sc2c1 (stereo not given),0.3,68*,28,0.7
CCOC(=O)c1csc(NC(=O)CSc2nnnn2-c2ccc(OCC)cc2)n1,1,-4,-14,1.1
CCOc1ccc(OCC)c2sc(C)nc12,0.6,42,17,0.8
O=C(c1ccc2c(c1)OCO2)N1CCc2ccccc2C1,0,100*,16,0.8
CCCCOc1ccc(C(=O)N2CCC(C)CC2)cc1,0.3,70*,54*,0.5
CCS(=O)(=O)N1CCN(Cc2ccccc2OC)CC1,0.1,89*,15,0.8
COc1cccc(NC(=O)C2C3C=CC(O3)C2C(=O)NCc2cccnc2)c1 (stereo not given),0.9,12,4,1
SMILES,CYP2C19 act,CYP2C19 inh,CYP2C9 inh,CYP2C9 activ
COc1cc(C)c(S(=O)(=O)NCc2cccs2)cc1C,0,99*,66*,0.3
COc1ccc(OC)c(NC(=O)CN2C(=O)C3(OCCCO3)c3ccccc32)c1,0.9,14,69*,0.3
CCCOC(=O)C1[C@H]2C(=O)N(CC3CCCO3)C[C@]23C=C[C@H]1O3 (stereo not given in full),1.1,-9,-4,1
Cc1ccc(NC(=S)N2CCOCC2)c(C)c1,0.9,8,3,1
CCn1c(SCC(=O)Nc2nnc(C)s2)nc2c(c1=O)SC(C)C2 (stereo not given),1.1,-7,62*,0.4
COc1ccc(CNC(=O)C2CSC(c3ccc(OC)cc3)N2C(C)=O)cc1 (stereo not given),0.8,21,35,0.6
CC(=O)N1CCC(=O)N(C(C)C)c2ccccc21,1.1,-7,4,1
Cc1noc(C)c1CSc1nnc(-c2ccccc2)n1Cc1ccco1,0.5,50*,54*,0.5
